A short description of assay [1]: qHTS profiling of the MIPE4 collection as inhibitors of Plasmodium falciparum (3D7) proliferation (AID 743344).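 Further: scaled between DMSO vehicle wells and 0.29 µM artemisinin as full inhibition.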 Particulars: P. falciparum 3D7 in erythrocytes, SYBR Green DNA fluorescence, 72 h; at 28.5 µM. In short, it runs like this: (§1)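 Erythrocytes infected with P. falciparum (0.3% parasitemia, 2.5% hematocrit) incubated with compounds 72 h at 37 C, 5% CO2. Lysis with saponin/Triton buffer containing SYBR Green I, overnight at room temperature in the dark; DNA fluorescence (485/535 nm) normalised to 0.29 uM artemisinin and DMSO.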

Assay [2] is described as follows: qHTS profiling of the MIPE4 collection as inhibitors of Plasmodium falciparum (DD2) proliferation (AID 743345). Particulars: P. falciparum Dd2 in erythrocytes, SYBR Green DNA, 72 h; at 28.5 µM unless noted. In outline:
as §1

Assay [3] can be described thus: qHTS profiling of the MIPE4 collection as inhibitors of Plasmodium falciparum (DD2) proliferation (Rep 2) (AID 743346). Particulars: P. falciparum Dd2 in erythrocytes, SYBR Green DNA, 72 h; at 28.5 µM. In outline:
as §1

Assay [4] can be described thus: qHTS profiling of the MIPE4 collection as inhibitors of Plasmodium falciparum (HB3) proliferation (AID 743347).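 Further: plate controls were DMSO vehicle wells for no effect and artemisinin wells for full effect.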 Particulars: P. falciparum HB3 in erythrocytes, SYBR Green DNA, 72 h; at 28.5 µM. In short, it runs like this: as §1
Assay [5] can be described thus: High-throughput drug toxicity screening in the BPDCN cell line Gen2.2 (AID 1224824).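 Further: cells exposed to compounds for 48 h before reading.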 Particulars: Gen2.2 BPDCN cells; at 45.8 µM (top of the series). In short, it runs like this: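 Seed 500 exponentially growing Gen2.2 cells/well; add compounds by pin tool; incubate 48 h, 37 °C, 5% CO2; add CellTiter-Glo, 15 min RT; read luminescence. % activity vs DMSO (100%) and bortezomib (0%).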

SMILES strings stand for the structures.

For the compound `C[C@]12CC[C@H]3[C@@H](CCC4=CC(=O)CC[C@@]43C)[C@H]1CC[C@H]2O`, the parasite growth, % of DMSO control in assay [1] was found to be 78.5%. Moreover, the parasite growth remaining, % of DMSO control (lower = more inhibition) in assay [2] is 90.8%. Moreover, in assay [3], the parasite growth, % of control (lower = inhibition) is 93.2%. The compound further returned a growth, % of control in assay [4] of 86.3%. For the same compound, in assay [5], the cell viability, % of control (lower = more cytotoxic) was 83.2%.

With `CCN(CC)C(=O)c1ccc(C2=CC3(CCNCC3)Oc3cccc(O)c32)cc1`, in assay [1], the parasite growth, % of DMSO control is 21.1%. Besides, the parasite growth remaining, % of DMSO control (lower = more inhibition) in assay [2] came to 42.1%. Further, the parasite growth, % of control (lower = inhibition) in assay [3] is 14.4%. In assay [4], this compound had a growth, % of control of 38.8%. Moreover, in assay [5], the cell viability, % of control (lower = more cytotoxic) is 122%.

`CC(O)=C(C#N)C(=O)Nc1cc(Br)ccc1Br` yielded a parasite growth, % of DMSO control in assay [1] of 80.7%. Further, in assay [2], the parasite growth remaining, % of DMSO control (lower = more inhibition) was 97%. In addition, in assay [3], the parasite growth, % of control (lower = inhibition) came to 78.2%. This compound also registered a growth, % of control in assay [4] of 93.7%. The cell viability, % of control (lower = more cytotoxic) in assay [5] is 79.3%.

In assay [1], `CCc1c(C(=O)C(N)=O)c2c(OCC(=O)O)cccc2n1Cc1ccccc1` gave a parasite growth, % of DMSO control of 111%. Also, the parasite growth remaining, % of DMSO control (lower = more inhibition) in assay [2] turned out to be 97.5%. Also, the parasite growth, % of control (lower = inhibition) in assay [3] came to 83.8%. The growth, % of control in assay [4] amounted to 99.7%. Besides, in assay [5], the cell viability, % of control (lower = more cytotoxic) amounted to 114%.

For the compound `COc1cc([C@@H]2c3cc4c(cc3[C@@H](O)C3COC(=O)C32)OCO4)cc(OC)c1O` (stereo not given in full), the parasite growth, % of DMSO control in assay [1] is 64.9%. Besides, the parasite growth remaining, % of DMSO control (lower = more inhibition) in assay [2] is 88.5%. The parasite growth, % of control (lower = inhibition) in assay [3] amounted to 64.3%. In assay [4], this compound returned a growth, % of control of 66.2%. Besides, the cell viability, % of control (lower = more cytotoxic) in assay [5] turned out to be 6.47%.

As to `CC(C)[C@]12O[C@@H]1[C@@H]1O[C@]13[C@]1(O[C@H]1C[C@@H]1C4=C(CC[C@@]13C)C(=O)OC4)[C@H]2O`, the parasite growth, % of DMSO control in assay [1] came out at 56.9%. Besides, the parasite growth remaining, % of DMSO control (lower = more inhibition) in assay [2] stood at 77%. Further, in assay [3], the parasite growth, % of control (lower = inhibition) was determined as 49.4%. In addition, the growth, % of control in assay [4] amounted to 44.2%. In addition, the cell viability, % of control (lower = more cytotoxic) in assay [5] is 4.5%.

In turn, `C[C@]12Cc3cn[nH]c3C[C@@H]1CC[C@@H]1[C@H]2CC[C@@]2(C)[C@H]1CC[C@]2(C)O` gave a parasite growth, % of DMSO control in assay [1] of 52.2%. Moreover, the parasite growth remaining, % of DMSO control (lower = more inhibition) in assay [2] stood at 90%. In addition, the parasite growth, % of control (lower = inhibition) in assay [3] came to 54.3%. Besides, the growth, % of control in assay [4] came to 47.2%. Besides, the cell viability, % of control (lower = more cytotoxic) in assay [5] is 133%.

In assay [1], `O=S(=O)(CC1CS1)c1ccc(Oc2ccccc2)cc1` (stereo not given) showed a parasite growth, % of DMSO control of 94.4%. Besides, the parasite growth remaining, % of DMSO control (lower = more inhibition) in assay [2] worked out at 104%. Moreover, the parasite growth, % of control (lower = inhibition) in assay [3] was found to be 73.8%. The same compound registered a growth, % of control in assay [4] of 106%. Moreover, the cell viability, % of control (lower = more cytotoxic) in assay [5] was determined as 3.87%.

`CCCC[N+]1(C)[C@H]2CC(OC(=O)[C@H](CO)c3ccccc3)C[C@H]1[C@H]1O[C@H]12` (stereo not given in full) returned a parasite growth, % of DMSO control in assay [1] of 98.9%. The parasite growth remaining, % of DMSO control (lower = more inhibition) in assay [2] is 100%. In addition, the parasite growth, % of control (lower = inhibition) in assay [3] stood at 86.4%. The compound also came in with a growth, % of control in assay [4] of 52.3%. For the same compound, in assay [5], the cell viability, % of control (lower = more cytotoxic) is 119%.

In turn, `CCNC(=O)CC1N=C(c2ccc(Cl)cc2)c2cc(OC)ccc2-n2c(C)nnc21` (stereo not given) had a parasite growth, % of DMSO control in assay [1] of 26.1%. In addition, in assay [2], the parasite growth remaining, % of DMSO control (lower = more inhibition) was 93.8%. The parasite growth, % of control (lower = inhibition) in assay [3] was 70.5%. In assay [4], this compound showed a growth, % of control of 42.1%. Further, in assay [5], the cell viability, % of control (lower = more cytotoxic) was found to be 15.2%.

Compound `CC[C@H]1C=CC=CC[C@@H](C)[C@H](O)[C@@](C)(O)C(=O)[C@@H](C)[C@H](O)[C@@H](C)C(=O)[C@@H](C)[C@H](O)[C@@H](C)C=CC(=O)O[C@@H]2[C@@H](C)[C@H](CC1)O[C@]1(CC[C@H](C)[C@H](C[C@@H](C)O)O1)[C@H]2C` showed a parasite growth, % of DMSO control in assay [1] of 16.9%. For the same compound, in assay [2], the parasite growth remaining, % of DMSO control (lower = more inhibition) is 6.38%. Also, in assay [3], the parasite growth, % of control (lower = inhibition) was 20.2%. For the same compound, the growth, % of control in assay [4] is 8.5%. The cell viability, % of control (lower = more cytotoxic) in assay [5] stood at 8.73%.

In assay [1], `O=C(N[C@@H](COc1ccc2[nH]c(=O)[nH]c2c1)c1ccccc1)c1cccn(Cc2ccc(F)c(F)c2)c1=O` yielded a parasite growth, % of DMSO control of 50.5%. The parasite growth remaining, % of DMSO control (lower = more inhibition) in assay [2] was 85.6%. The parasite growth, % of control (lower = inhibition) in assay [3] was 75.9%. In assay [4], the growth, % of control was found to be 63.1%. Moreover, in assay [5], the cell viability, % of control (lower = more cytotoxic) was determined as 46.5%.

Turning to `COC1=C[C@@H]2[C@@H]3Cc4ccc(OC)c(O)c4[C@]2(CCN3C)CC1=O`, the parasite growth, % of DMSO control in assay [1] is 102%. The parasite growth remaining, % of DMSO control (lower = more inhibition) in assay [2] worked out at 84.4%. For the same compound, the parasite growth, % of control (lower = inhibition) in assay [3] came to 34.6%. Further, in assay [4], the growth, % of control was found to be 106%. In addition, the cell viability, % of control (lower = more cytotoxic) in assay [5] worked out at 69.4%.

Consider `CCOP(=O)(OCC)C(C)NC(=O)N(CCCl)N=O` (stereo not given), for which the parasite growth, % of DMSO control in assay [1] stood at 103%. Moreover, the parasite growth remaining, % of DMSO control (lower = more inhibition) in assay [2] worked out at 97.6%. In addition, in assay [3], the parasite growth, % of control (lower = inhibition) stood at 135%. The compound further registered a growth, % of control in assay [4] of 116%. Further, in assay [5], the cell viability, % of control (lower = more cytotoxic) was found to be 109%.

Source of the values: PubChem BioAssay (NCATS).
